# In the supplement of paper PMC8975748:
# Counter-ions that a name gives are not always drawn.
# Test system: Saccharomyces cerevisiae BY4741 SeMeCo community
# Assay: z-score of subpopulation abundance vs DMSO median, subpopulation auxotrophic for UM; higher = larger share of this subpopulation than in DMSO controls
# Settings: 10 µM; 24 h; SM minimal medium; subpopulation (auxotrophy): UM
# In short: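 A community of Saccharomyces cerevisiae BY4741 was built from four plasmids that each restored one auxotrophy and encoded a distinct fluorescent protein. Pre-grown overnight to OD600 1.0 and diluted to 0.3, it was dispensed at 70 µl into 384-well plates acoustically predosed with library drugs for a final 10 µM, and grown 24 h in minimal SM medium. Cells were then paraformaldehyde-fixed and imaged by automated confocal microscopy. Thresholds and autofluorescence correction came from single-auxotroph fluorescent strains, and each subpopulation's abundance was scored as a z-score relative to the vehicle-well median.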
row,SMILES,z-score of subpopulation abundance
1,COc1cc(O)c(C(=O)Nc2nc(C(=O)NCCN(C(C)C)C(C)C)cs2)cc1OC [Acotiamide hydrochloride],0.4
2,Cc1ncc([N+](=O)[O-])n1CC(O)CCl (configuration not stated) [Ornidazole],-0.4
3,OC(CCCN1CCCCC1)(c1ccccc1)c1ccccc1 [Diphenidol HCl],1.63
4,Cc1ccccc1OCC(O)CO (configuration not stated) [Mephenesin],-0.82
5,CC(C)c1c(C(=O)Nc2ccccc2)c(-c2ccccc2)c(-c2ccc(F)cc2)n1CC[C@@H](O)C[C@@H](O)CC(=O)O [Atorvastatin Calcium],4.62
6,C[C@@H](O)[C@H]1C(=O)N2C(C(=O)[O-])=C(SC3Cn4cnc[n+]4C3)[C@H](C)[C@H]12 (some centres not stated) [Biapenem],-0.17
7,Cc1cc(=O)n(-c2ccccc2)n1C [Antipyrine],-1.23
8,CC1(C)CC[C@]2(C(=O)O)CC[C@]3(C)C(=CC[C@@H]4[C@@]5(C)CC[C@H](O)C(C)(C)[C@@H]5CC[C@]43C)[C@@H]2C1 [Oleanolic Acid],0.1
9,O=C1CCc2cc(OCCCCc3nnnn3C3CCCCC3)ccc2N1 [Cilostazol],-0.9
10,CS(=O)(=O)c1ccc([C@@H](O)[C@@H](CO)NC(=O)C(Cl)Cl)cc1 [Thiamphenicol],0.81
11,O=C(O)CCNC(=O)c1ccccc1 [Betamipron],0.43
12,O=c1cc(-c2ccc(O)c(O)c2)oc2cc(O)cc(O)c12 [Luteolin],-0.52
13,CC(=O)Oc1ccccc1C(=O)O [Aspirin],-0.21
14,Cc1noc(NS(=O)(=O)c2ccc(N)cc2)c1C [Sulfisoxazole],1.17
15,O=C(NCCO[N+](=O)[O-])c1cccnc1 [Nicorandil],-0.61
16,O=C1C(CC[S+]([O-])c2ccccc2)C(=O)N(c2ccccc2)N1c1ccccc1 (racemic) [(+/-)-Sulfinpyrazone],0.41

row,SMILES,z-score of subpopulation abundance
1,CCCCCCCCCC(=O)N[C@@H](Cc1c[nH]c2ccccc12)C(=O)N[C@H](CC(N)=O)C(=O)N[C@@H](CC(=O)O)C(=O)N[C@@H]1C(=O)NCC(=O)N[C@@H](CCCN)C(=O)N[C@@H](CC(=O)O)C(=O)N[C@H](C)C(=O)N[C@@H](CC(=O)O)C(=O)NCC(=O)N[C@H](CO)C(=O)N[C@@H]([C@H](C)CC(=O)O)C(=O)N[C@@H](CC(=O)c2ccccc2N)C(=O)O[C@@H]1C [Daptomycin],-0.81
2,CCn1cc(C(=O)O)c(=O)c2cc(F)c(N3CCN(C)CC3)cc21 [Pefloxacin Mesylate],-0.04
3,"OCc1ccc(Cl)cc1Cl [2,4-dichlorobenzyl alcohol]",-0.17
4,CN(C)CCC=C1c2ccccc2CCc2ccccc21 [Amitriptyline HCl],-0.92
5,COc1ccccc1OCC(O)CN1CCN(CC(=O)Nc2c(C)cccc2C)CC1 (configuration not stated) [Ranolazine],0.37
6,COc1cc(C(C)=O)ccc1OCCCN1CCC(c2noc3cc(F)ccc23)CC1 [Iloperidone],-0.39
7,Cc1ccc(Sc2ccccc2N2CCNCC2)c(C)c1,-0.97
8,Nc1ccc(S(=O)(=O)Nc2ccccn2)cc1 [Sulfapyridine],-0.75
9,CCOC(=O)C1=C[C@@H](OC(CC)CC)[C@H](NC(C)=O)[C@@H](N)C1 [Oseltamivir Phosphate],-1.29
10,O=C(c1ccc(OCCN2CCCCC2)cc1)c1c(-c2ccc(O)cc2)sc2cc(O)ccc12 [Raloxifene HCl],-0.85
11,N#CC(c1ccc(Cl)cc1)c1c(Cl)cc(-n2ncc(=O)[nH]c2=O)cc1Cl (configuration not stated) [Diclazuril],-1.39
12,O=C1NCC2(CCN(CCc3ccccc3)CC2)O1 [Fenspiride HCl],0.21
13,O=C(O)c1ccccc1O [Salicylic acid],-0.89
14,CCCOc1ccc(C(=O)OCCN(CC)CC)cc1N [Proparacaine HCl],-0.06
15,CCOc1ccc2ccccc2c1C(=O)N[C@@H]1C(=O)N2[C@@H]1SC(C)(C)[C@@H]2C(=O)O [Nafcillin Sodium],-0.68
16,CC(C)(O/N=C(\C(=O)N[C@@H]1C(=O)N2C(C(=O)[O-])=C(C[n+]3ccccc3)CS[C@H]12)c1csc(N)n1)C(=O)O [Ceftazidime],0.27
